Unmarked numbers belong to inactive results.
What was measured:
Test in all cases: log2 ratio of Biotin-Ahx-Ub-VS probe labelling (fragment/DMSO); higher = less target engagement (more negative = stronger competition), active = hit call of the paper (q ≤ 0.05, log2 ratio ≤ -1)
Details in all cases: compound concentration: 200 uM; treatment time: 3 h
UniProt O00507 = biological target: UniProt O00507
Procedure, shortened: (§1)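 In triplicate, 495 µg of HEK293T lysate per sample was incubated with fragment at 200 µM or vehicle for 3 h. Biotin-Ahx-Ub-VS was then added to 0.5 µM final for 1 h, and labelled DUBs were captured with NeutrAvidin, digested with LysC and trypsin, and measured by diaPASEF LC-MS/MS. Data are average log2 fragment/vehicle ratios by unpaired t-test from global-median-normalised Spectronaut label-free quantities, restricted to proteins with ≥2 unique peptides.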

UniProt P51784 = biological target: UniProt P51784
Procedure, shortened: as §1

UniProt Q5T2D3 = biological target: T1, UniProt Q5T2D3
T1 sequence (whole entry): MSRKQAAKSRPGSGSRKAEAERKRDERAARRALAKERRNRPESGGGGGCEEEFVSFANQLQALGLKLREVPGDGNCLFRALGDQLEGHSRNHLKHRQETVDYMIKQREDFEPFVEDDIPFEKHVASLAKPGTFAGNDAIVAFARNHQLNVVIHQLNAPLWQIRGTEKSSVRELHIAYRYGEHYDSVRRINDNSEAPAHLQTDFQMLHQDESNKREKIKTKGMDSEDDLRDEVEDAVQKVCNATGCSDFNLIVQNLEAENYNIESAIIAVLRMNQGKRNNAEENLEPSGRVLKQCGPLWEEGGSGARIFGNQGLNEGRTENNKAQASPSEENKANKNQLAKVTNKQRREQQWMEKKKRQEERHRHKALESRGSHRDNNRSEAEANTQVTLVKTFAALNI
Procedure, shortened: as §1

UniProt Q8TE49 = biological target: T2, UniProt Q8TE49
T2 sequence (whole entry): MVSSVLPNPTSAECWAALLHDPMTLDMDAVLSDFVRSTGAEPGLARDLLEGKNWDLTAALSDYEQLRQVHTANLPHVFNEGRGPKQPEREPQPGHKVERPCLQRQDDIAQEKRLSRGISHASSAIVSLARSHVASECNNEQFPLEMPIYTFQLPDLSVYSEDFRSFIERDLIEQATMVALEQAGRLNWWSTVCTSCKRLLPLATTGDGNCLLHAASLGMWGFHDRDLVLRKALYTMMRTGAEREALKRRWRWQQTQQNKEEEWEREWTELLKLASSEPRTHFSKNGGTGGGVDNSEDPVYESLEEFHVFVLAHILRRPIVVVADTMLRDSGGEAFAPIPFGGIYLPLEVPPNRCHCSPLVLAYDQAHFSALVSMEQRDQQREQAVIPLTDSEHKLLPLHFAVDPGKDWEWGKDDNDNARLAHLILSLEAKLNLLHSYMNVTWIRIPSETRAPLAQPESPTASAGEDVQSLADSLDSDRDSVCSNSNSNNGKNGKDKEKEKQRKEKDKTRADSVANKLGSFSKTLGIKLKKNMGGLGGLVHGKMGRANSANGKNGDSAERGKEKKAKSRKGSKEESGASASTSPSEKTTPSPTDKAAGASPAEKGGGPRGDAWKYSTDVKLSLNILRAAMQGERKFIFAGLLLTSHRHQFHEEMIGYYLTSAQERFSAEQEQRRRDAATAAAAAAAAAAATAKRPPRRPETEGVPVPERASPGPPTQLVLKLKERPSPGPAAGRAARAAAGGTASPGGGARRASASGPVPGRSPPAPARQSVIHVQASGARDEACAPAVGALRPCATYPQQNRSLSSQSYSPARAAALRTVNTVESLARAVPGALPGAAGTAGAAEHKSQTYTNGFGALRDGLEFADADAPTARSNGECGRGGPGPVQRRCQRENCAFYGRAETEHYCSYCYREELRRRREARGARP
Procedure, shortened: as §1

UniProt Q9P2H5 = biological target: T3, UniProt Q9P2H5
T3 sequence (whole entry): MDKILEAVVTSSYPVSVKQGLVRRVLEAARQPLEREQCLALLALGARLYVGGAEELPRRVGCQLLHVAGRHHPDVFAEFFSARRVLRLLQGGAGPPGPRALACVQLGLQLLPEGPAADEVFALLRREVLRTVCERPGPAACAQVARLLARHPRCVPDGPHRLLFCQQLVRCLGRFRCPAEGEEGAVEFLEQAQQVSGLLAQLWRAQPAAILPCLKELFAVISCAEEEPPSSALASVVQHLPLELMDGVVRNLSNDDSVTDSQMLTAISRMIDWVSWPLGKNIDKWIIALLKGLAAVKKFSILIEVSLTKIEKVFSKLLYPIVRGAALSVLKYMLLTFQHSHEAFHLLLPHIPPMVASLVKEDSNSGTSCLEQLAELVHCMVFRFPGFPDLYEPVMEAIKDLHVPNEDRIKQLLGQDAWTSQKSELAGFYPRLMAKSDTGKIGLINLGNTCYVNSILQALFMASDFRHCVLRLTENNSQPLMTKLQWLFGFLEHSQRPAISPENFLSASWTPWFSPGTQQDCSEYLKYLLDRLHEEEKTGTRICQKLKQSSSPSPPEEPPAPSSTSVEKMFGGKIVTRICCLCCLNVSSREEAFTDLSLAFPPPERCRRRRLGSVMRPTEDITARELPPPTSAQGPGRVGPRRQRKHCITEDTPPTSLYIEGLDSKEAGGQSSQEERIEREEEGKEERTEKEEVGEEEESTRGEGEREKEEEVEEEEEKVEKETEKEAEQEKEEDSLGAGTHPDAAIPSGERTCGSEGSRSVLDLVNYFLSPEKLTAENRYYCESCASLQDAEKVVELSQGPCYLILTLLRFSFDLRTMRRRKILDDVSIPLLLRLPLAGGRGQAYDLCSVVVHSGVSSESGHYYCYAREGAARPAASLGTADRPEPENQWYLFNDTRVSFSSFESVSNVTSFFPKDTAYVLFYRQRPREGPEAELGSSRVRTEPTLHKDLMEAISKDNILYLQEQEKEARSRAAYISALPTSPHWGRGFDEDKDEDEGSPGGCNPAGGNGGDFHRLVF
Procedure, shortened: as §1

UniProt Q9UGI0 = biological target: T4, UniProt Q9UGI0
T4 sequence (whole entry): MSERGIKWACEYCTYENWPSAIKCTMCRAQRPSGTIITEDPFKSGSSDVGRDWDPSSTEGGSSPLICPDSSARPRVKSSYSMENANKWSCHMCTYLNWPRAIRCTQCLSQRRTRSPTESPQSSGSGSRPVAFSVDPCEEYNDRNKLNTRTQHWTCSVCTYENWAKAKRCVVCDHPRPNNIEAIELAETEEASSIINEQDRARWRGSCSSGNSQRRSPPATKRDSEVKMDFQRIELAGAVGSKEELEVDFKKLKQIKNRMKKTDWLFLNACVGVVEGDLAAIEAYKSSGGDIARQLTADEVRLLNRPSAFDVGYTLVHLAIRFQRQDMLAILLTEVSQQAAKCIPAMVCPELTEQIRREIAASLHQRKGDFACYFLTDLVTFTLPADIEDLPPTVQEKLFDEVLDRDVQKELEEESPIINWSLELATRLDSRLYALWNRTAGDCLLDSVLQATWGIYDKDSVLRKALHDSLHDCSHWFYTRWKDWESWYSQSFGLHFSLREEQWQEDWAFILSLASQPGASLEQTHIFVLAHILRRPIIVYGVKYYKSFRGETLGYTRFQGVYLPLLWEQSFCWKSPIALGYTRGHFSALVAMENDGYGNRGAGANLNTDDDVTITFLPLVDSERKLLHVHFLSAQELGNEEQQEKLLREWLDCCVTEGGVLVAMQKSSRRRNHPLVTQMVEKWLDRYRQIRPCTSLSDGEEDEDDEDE
Procedure, shortened: as §1

YOD1 = biological target: T5, YOD1 (UniProt Q5VVQ6)
T5 sequence (whole entry): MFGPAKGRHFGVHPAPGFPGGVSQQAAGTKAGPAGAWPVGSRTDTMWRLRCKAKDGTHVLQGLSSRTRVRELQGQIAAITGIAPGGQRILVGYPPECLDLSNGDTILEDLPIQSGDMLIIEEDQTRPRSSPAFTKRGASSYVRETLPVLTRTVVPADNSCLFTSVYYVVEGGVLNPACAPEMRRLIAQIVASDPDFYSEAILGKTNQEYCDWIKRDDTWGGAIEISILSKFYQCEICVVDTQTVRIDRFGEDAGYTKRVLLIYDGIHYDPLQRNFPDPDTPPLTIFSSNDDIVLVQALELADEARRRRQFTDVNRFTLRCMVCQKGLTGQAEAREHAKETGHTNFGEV
Procedure, shortened: as §1

Sequence of UniProt P51784 (P51784 whole entry): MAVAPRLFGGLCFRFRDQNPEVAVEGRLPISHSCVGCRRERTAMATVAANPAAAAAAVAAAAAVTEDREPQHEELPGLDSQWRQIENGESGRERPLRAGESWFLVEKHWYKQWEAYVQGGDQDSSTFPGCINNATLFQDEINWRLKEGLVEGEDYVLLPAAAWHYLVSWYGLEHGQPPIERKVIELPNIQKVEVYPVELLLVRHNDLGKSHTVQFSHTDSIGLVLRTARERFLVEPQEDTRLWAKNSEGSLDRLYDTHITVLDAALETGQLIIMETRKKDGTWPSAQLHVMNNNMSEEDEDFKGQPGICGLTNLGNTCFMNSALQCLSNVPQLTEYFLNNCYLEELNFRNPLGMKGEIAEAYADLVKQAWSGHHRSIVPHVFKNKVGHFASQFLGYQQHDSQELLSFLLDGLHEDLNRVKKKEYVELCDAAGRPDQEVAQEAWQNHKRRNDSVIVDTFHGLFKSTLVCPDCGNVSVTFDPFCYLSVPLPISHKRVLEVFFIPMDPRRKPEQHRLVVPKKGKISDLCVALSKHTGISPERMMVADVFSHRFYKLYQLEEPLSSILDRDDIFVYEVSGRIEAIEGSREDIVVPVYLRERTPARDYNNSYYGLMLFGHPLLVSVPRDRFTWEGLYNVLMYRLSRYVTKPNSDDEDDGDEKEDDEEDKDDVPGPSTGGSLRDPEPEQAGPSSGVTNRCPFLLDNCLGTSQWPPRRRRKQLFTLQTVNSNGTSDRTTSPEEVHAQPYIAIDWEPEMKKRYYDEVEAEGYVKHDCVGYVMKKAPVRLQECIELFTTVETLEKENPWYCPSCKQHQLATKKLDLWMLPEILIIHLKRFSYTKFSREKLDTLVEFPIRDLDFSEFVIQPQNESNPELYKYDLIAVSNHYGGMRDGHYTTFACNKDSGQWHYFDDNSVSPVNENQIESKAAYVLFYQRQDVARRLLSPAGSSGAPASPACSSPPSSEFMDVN
Sequence of UniProt O00507 (O00507 whole entry, the tested form may be a part): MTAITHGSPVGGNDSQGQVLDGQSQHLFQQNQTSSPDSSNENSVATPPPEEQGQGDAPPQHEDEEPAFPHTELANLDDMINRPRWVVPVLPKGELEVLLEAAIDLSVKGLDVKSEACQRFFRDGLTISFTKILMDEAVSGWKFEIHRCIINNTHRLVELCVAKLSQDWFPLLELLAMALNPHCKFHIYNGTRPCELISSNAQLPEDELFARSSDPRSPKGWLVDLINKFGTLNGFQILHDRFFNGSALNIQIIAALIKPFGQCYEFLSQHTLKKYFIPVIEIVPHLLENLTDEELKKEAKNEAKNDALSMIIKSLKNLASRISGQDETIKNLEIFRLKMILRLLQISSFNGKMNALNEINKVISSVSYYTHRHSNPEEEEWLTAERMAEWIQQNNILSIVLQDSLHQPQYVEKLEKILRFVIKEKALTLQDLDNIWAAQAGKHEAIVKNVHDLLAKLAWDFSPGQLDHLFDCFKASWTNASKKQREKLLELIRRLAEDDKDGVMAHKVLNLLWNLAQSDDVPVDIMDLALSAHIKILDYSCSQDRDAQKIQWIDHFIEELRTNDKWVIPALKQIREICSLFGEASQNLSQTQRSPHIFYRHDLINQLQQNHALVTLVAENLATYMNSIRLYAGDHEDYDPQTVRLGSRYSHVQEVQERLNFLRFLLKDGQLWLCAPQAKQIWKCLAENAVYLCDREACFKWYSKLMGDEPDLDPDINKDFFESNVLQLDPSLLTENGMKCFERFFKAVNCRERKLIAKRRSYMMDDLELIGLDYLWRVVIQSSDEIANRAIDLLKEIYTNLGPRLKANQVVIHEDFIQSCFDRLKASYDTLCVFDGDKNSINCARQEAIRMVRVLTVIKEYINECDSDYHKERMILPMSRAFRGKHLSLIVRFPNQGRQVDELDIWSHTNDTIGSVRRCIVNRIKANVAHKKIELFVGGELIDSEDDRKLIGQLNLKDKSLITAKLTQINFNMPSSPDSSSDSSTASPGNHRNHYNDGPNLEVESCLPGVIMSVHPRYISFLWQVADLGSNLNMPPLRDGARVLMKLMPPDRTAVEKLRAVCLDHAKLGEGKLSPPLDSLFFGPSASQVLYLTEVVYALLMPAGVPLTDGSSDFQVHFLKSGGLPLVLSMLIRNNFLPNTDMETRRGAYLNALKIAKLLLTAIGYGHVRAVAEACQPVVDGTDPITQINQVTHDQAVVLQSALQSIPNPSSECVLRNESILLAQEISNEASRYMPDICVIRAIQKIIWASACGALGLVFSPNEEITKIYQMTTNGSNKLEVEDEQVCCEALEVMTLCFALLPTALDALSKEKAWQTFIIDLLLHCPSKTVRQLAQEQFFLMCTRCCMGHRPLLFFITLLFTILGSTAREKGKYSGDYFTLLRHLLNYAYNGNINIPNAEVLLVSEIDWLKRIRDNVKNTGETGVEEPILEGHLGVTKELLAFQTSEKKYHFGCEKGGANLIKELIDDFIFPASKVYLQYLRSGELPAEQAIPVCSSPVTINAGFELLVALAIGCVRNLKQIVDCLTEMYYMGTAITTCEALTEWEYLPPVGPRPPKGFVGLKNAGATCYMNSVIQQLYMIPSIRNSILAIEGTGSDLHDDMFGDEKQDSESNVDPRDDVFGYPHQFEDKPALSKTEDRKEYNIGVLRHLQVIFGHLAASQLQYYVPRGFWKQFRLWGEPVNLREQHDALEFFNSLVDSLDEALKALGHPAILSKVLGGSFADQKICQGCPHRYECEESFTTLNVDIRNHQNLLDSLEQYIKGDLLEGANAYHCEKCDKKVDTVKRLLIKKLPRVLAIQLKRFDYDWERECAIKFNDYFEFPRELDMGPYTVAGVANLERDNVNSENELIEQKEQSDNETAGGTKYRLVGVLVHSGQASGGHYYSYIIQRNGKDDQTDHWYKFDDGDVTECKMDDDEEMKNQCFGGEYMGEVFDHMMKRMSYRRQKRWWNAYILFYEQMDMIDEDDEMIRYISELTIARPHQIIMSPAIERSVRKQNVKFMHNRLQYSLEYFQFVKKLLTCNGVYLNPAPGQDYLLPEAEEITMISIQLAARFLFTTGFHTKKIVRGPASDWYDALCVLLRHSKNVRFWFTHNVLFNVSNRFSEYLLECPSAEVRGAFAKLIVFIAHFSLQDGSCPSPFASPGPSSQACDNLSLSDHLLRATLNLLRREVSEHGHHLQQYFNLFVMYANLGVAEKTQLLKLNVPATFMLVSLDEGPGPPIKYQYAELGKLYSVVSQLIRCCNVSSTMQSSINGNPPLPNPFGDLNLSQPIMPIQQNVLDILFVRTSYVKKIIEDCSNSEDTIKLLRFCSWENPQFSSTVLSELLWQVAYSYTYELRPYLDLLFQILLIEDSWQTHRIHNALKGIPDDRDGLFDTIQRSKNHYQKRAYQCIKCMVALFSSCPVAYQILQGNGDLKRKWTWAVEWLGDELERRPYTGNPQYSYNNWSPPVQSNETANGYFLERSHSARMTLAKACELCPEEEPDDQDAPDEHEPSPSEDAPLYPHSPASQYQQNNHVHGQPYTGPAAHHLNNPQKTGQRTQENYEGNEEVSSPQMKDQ

Structure (SMILES) | log2 ratio of Biotin-Ahx-Ub-VS probe labelling (UniProt O00507) | log2 ratio of Biotin-Ahx-Ub-VS probe labelling (UniProt P51784) | log2 ratio of Biotin-Ahx-Ub-VS probe labelling (UniProt Q5T2D3) | log2 ratio of Biotin-Ahx-Ub-VS probe labelling (UniProt Q8TE49) | log2 ratio of Biotin-Ahx-Ub-VS probe labelling (UniProt Q9P2H5) | log2 ratio of Biotin-Ahx-Ub-VS probe labelling (UniProt Q9UGI0) | log2 ratio of Biotin-Ahx-Ub-VS probe labelling (YOD1)
Cc1cccc(C(CNC(=O)CCl)N2CCOCC2)c1.Cl (centres undefined) | 0.29 | -0.0777 | -0.329 | -0.249 | -0.237 | 0.0449 | -0.28
O=C(O)C1Cc2ccccc2CN1C(=O)CCl (centres undefined) | -0.298 | -0.0646 | -0.268 | -0.664 | -0.394 | -0.642 | -0.0629
CN(C)C(=O)c1ccc(CNC(=O)CCl)cc1 | 0.565 | 0.0173 | -0.167 | -0.516 | -0.0353 | -0.474 | 0.0763
CC1CCc2onc(CNC(=O)CCl)c2C1 (centres undefined) | 0.195 | 0.152 | -0.305 | -0.691 | -0.252 | -0.538 | 0.146
O=C(CCl)NCc1ccc(Cl)cc1 | 0.318 | 0.0262 | -0.0567 | -0.395 | 0.00401 | -0.0432 | 0.238
Cc1cccc2nc(CCNC(=O)CCl)cn12.Cl | -0.595 | -0.113 | -0.351 | -0.764 | -0.327 | -0.846 | -0.336
O=C(CCl)N1CCOCC1C1CC1 (centres undefined) | -0.0511 | 0.141 | -0.288 | -0.663 | -0.279 | -0.344 | -0.172
Cc1cc(CC(C)NC(=O)CCl)n[nH]1 (centres undefined) | -0.165 | -0.131 | -0.595 | 0.0154 | -0.232 | -0.68 | 0.241
C[C@@H](NC(=O)CCl)c1cccc(C#N)c1 | -0.38 | 0.045 | -0.157 | -0.912 | -0.136 | -0.111 | -0.0878
O=C(CCl)N1CCOC(CCc2ccccc2)C1 (centres undefined) | -0.798 | -0.097 | -0.306 | -0.84 | -0.236 | -0.876 | -0.418
O=C(CCl)N1CCC(C(=O)N2CCCCCC2)CC1 | 0.0804 | 0.0166 | -0.255 | -0.488 | -0.287 | -0.0376 | 0.016
Cc1ccccc1OCC(=O)N1CCN(C(=O)CCl)CC1 | 0.258 | -0.215 | -0.106 | -0.335 | -0.172 | -0.104 | -0.00243
CC(=O)Nc1ccc(NC(=O)CCl)cc1 | -0.353 | 0.016 | -0.228 | -0.811 | -0.0361 | -1.31 (active) | -0.229
Cc1cccn2cc(CCNC(=O)CCl)nc12.Cl | -0.143 | -0.122 | -0.0486 | -0.332 | -0.379 | -0.18 | -0.095
CN(CCC(O)c1ccc(Br)cc1)C(=O)CCl (centres undefined) | -0.198 | -0.124 | -0.111 | -1.29 (active) | -0.328 | -0.555 | 0.00847
Cl.Cn1ncc2c1CC(NC(=O)CCl)CC2 (centres undefined) | 0.311 | 0.0472 | -0.0643 | -0.377 | -0.257 | -0.162 | 0.181
O=C(CCl)NCCc1ccc2c(c1)OCCO2 | -0.489 | 0.0955 | -0.249 | -0.327 | -0.0308 | -0.256 | -0.414
O=C(CCl)NC1CCS(=O)(=O)c2ccccc21 (centres undefined) | -0.00358 | -0.174 | -0.342 | -1.2 (active) | -0.644 | -0.564 | 0.0479
Cc1n[nH]c(=O)c2c(NC(=O)CCl)oc(C)c12 | 0.347 | 0.0686 | -0.674 | -0.575 | -0.144 | 0.264 | 0.238
O=C(CCl)NCCC1=CCCCC1 | 0.347 | 0.0951 | -0.215 | -0.191 | -0.0991 | -0.159 | 0.16
O=C(CCl)N1CCN(C(=O)N2CCCCC2)CC1 | -1.18 (active) | -0.772 | -0.618 | -0.968 | -0.897 | -1.27 (active) | -0.827
Cl.Cn1c(CNC(=O)CCl)nc2cccnc21 | -0.348 | -0.0765 | -0.354 | -0.488 | -0.199 | -0.199 | -0.334

— the supplement of paper PMC11732987, “Enantioselective OTUD7B fragment discovery through chemoproteomics screening and high-throughput optimisation” (Communications Chemistry, 2025)
